The record followed here is paper PMC4336329 (PLoS ONE, 2015).

Among all 310,000 compounds or so, about 14,000 (4.5%) showed an effect of 50% or more. Effects have a minus sign here. Many of the other results were omitted from the sample, so strong results are more common in it than they were.
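Also: peak tail current of the secondary pulse compared with the same well before compound.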

The target of this experiment is human ether-à-go-go-related gene (hERG) potassium channel (human, UniProt Q12809). Kind of experiment: primary screen, population patch clamp on CHO cells stably expressing hERG; higher = less effect of the substance.
Sequence of human ether-à-go-go-related gene (hERG) potassium channel (Q12809 whole entry, looked up): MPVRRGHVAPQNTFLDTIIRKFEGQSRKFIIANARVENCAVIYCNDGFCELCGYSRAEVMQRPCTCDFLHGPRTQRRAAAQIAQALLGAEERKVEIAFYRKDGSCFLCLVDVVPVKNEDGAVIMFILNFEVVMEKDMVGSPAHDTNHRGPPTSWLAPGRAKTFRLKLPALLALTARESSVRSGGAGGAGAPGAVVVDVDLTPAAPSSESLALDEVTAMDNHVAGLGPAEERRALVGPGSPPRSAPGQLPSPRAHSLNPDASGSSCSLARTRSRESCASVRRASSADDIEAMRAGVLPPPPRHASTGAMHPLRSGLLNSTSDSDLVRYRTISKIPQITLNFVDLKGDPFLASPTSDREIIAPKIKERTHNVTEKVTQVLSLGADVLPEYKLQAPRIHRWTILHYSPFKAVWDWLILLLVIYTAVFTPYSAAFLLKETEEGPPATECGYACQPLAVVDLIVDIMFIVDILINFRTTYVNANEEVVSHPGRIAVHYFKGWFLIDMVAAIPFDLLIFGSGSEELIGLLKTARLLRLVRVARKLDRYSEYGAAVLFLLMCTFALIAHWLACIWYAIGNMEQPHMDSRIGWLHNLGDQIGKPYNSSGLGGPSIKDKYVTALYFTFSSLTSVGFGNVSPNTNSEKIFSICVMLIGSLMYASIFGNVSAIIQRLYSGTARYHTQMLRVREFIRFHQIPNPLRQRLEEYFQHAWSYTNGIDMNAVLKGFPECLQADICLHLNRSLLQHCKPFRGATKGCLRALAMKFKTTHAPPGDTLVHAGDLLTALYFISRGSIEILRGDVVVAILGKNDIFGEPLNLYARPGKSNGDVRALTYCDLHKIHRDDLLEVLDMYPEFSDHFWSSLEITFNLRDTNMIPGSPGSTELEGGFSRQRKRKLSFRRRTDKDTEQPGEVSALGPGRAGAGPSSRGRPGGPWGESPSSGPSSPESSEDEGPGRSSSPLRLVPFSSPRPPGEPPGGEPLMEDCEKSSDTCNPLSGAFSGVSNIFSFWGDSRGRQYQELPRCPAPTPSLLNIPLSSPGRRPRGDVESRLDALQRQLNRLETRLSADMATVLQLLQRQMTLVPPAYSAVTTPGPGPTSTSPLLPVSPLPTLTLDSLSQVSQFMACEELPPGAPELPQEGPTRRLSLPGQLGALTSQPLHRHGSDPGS
For `Cc1ccc(NC(=O)CSc2nc3ccccc3c(=O)n2CCCN2CCCCC2)cc1Cl`, the “hERG current change (%, negative = inhibition) at 10uM” value is -73.7%.
The value for `CC1(C(=O)N2CCC(CC3CC(c4ccc(Cl)cc4)=NO3)(C(=O)NCC3CCCCC3)CC2)CC1` (stereo not drawn) was -40.8%; that for `CSc1ccccc1NC(=O)COC(=O)Cn1cc(C(F)(F)F)ccc1=O` was 4.23%; that for `COc1cccc(CNC(=O)CCC2CCCN(c3cc(C)nc(N4CCCC4)n3)C2)c1` (stereo not drawn) was -75%.
The value for `CCOc1ccc(C(c2c(NC(=O)c3ccccc3)sc(C)c2C)N2CCN(CCO)CC2)cc1` (stereo not drawn) was -21.1%; that for `CSc1ccc(S(=O)(=O)NCC(=O)OCC(=O)NCCc2ccccc2)cc1[N+](=O)[O-]` was 9.18%; that for `COC(=O)c1ccc(-c2noc(CN(Cc3nccn3C)C(C)C)n2)cc1` was -37%.
In the case of `N#CCCN(C(=O)COC(=O)COc1ccccc1Cc1ccccc1)c1ccccc1` it was 15%; in that of `COC(=O)c1ccc(C2NC(=O)c3c(sc(C)c3C)N2)cc1` (stereo not drawn), 10.7%.
For `O=C(c1cccs1)N(Cc1cccc(Cl)c1)C1CCS(=O)(=O)C1` (stereo not drawn), the “hERG current change (%, negative = inhibition) at 10uM” value is reported as -52%.
The value for `Brc1ccc(-c2nn[nH]n2)cc1` was 11.2%.
With `Nc1nc2c(ncn2C2C[C@H](O)[C@@H](CO)O2)c(=O)[nH]1` (stereo partly drawn), the “hERG current change (%, negative = inhibition) at 10uM” value is reported as 14.4%.
`OC(COc1cc(Cl)c(Cl)cc1Cl)CN1CCN(c2ncccn2)CC1` (stereo not drawn): the “hERG current change (%, negative = inhibition) at 10uM” value was found to be -11.3%.
Regarding `CC(=O)N1CCC2(CC1)CC(=O)c1cc(OCC(=O)N3CCCC3)ccc1O2`, the “hERG current change (%, negative = inhibition) at 10uM” value is on record as 9.03%.
Consider `Cc1ccc(N2C(=O)C3CC(c4ccccc4)=C4C5C=CC(C6C(=O)N(c7ccc(C)cc7)C(=O)C56)C4C3C2=O)cc1` (stereo not drawn), for which the “hERG current change (%, negative = inhibition) at 10uM” value is -73.6%.
With `O=C(OCC(=O)c1cccs1)C1=COCCO1`, the “hERG current change (%, negative = inhibition) at 10uM” value is 19.7%.
The value for `Cc1ccc(C(=O)C[n+]2cc(-c3ccc(C)cc3)n3c2CCCCC3)cc1.[Br-]` was -53.1%; that for `NC(=O)c1ccc(C(F)(F)F)n(Cc2c(Cl)cccc2Cl)c1=O` was 25.1%.
The value for `Cc1ccc(NS(=O)(=O)c2c(C)nc3sccn3c2=O)c(C)c1` was -15.2%; that for `O=c1c2ccccc2nc(SCc2ccc([N+](=O)[O-])cc2)n1-c1ccccc1` was 10.9%; that for `C=C(C)COc1ccc(-c2nc(N)ncc2-c2ccc(Br)cc2)c(O)c1` was 23.6%.
Regarding `COc1ccc(/C=N/Nc2cc(C)nc3ccc(Br)cc23)cc1`, the “hERG current change (%, negative = inhibition) at 10uM” value is listed as -35.1%.
In the case of `COc1ccc2nc(C)cc(N/N=C/c3cccc(OC)c3O)c2c1` it was -13%.
In the case of `COc1ccc(NC(=O)CN2CCN(CC(=O)Nc3ccc(OC)c(OC)c3)CC2)cc1` it was -74.6%.
Regarding `NC(=O)CN1CCN(c2ccccc2F)CC1`, the “hERG current change (%, negative = inhibition) at 10uM” value was determined as 4.12%.
In the case of `COc1ccccc1C(CC(N)=O)c1ccco1` (stereo not drawn) it was 10.1%; in that of `COc1ccc2cc(C(c3nnnn3Cc3ccc(F)cc3)N3CCCCCC3)c(=O)[nH]c2c1` (stereo not drawn), -23.3%; in that of `CC(C)C(=O)NNC(=O)c1c(O)c2ccccc2[nH]c1=O`, 10.3%.
The value for `CCCC(=O)Nc1ccc2c(c1)nc1n2CCOC1` was 6.13%; that for `O=C(c1ccc(Cl)c(S(=O)(=O)N2CCOCC2)c1)N1CCN(c2ccccc2F)CC1` was -15.1%; that for `O=C(NCCc1ccccc1)c1ccc2c(c1)OCCCO2` was 17.4%.
The value for `NS(=O)(=O)c1ccc(Nc2ccc3nonc3c2[N+](=O)[O-])cc1` was 9.07%; that for `COc1ccc(N2CCN(C(=O)CCC(=O)N3CCOc4ccc(Cl)cc43)CC2)cc1` was -52.8%; that for `Cc1c(C)n(C)c2ccc(C(=O)NCCCN3CCN(c4ccccc4F)CC3)cc12` was -54.2%.
`COc1ccc(N2CCN(C(=O)C3CCCN(S(=O)(=O)c4ccc(C)cc4)C3)CC2)cc1` (stereo not drawn): the “hERG current change (%, negative = inhibition) at 10uM” value is listed as -53.4%.
Turning to `CN(C)S(=O)(=O)c1cccc(C(=O)NCC2(N3CCOCC3)CCCCC2)c1`, the “hERG current change (%, negative = inhibition) at 10uM” value was -13.4%.
In the case of `O=C(CN1CCN(C(=O)c2ccco2)CC1)Nc1ccc(Cl)c(S(=O)(=O)N2CCOCC2)c1` it was -25.6%.
For `Cc1ccc2[nH]c3c(=O)n(Cc4ccncc4)cnc3c2c1`, the “hERG current change (%, negative = inhibition) at 10uM” value is 4.77%.
In the case of `Cc1ccc(-n2cc3ccc([N+](=O)[O-])cc3n2)cc1` it was 5.28%; in that of `Cc1cc(-c2nnc(SCC(=O)Nc3cccc(Cl)c3)n2N)n[nH]1`, -71.9%; in that of `CCCCOc1ccc(C(=O)Nc2ccc(N3CCN(C(=O)C(C)C)CC3)cc2)cc1`, 6.91%.
Consider `COc1ccc(C(c2sc3nc(C)nn3c2O)N2CCN(Cc3ccccc3)CC2)cc1OC` (stereo not drawn), for which the “hERG current change (%, negative = inhibition) at 10uM” value is -18.3%.
With `Cc1cc(Cn2nnnc2-c2ccncc2)cc(C)c1O`, the “hERG current change (%, negative = inhibition) at 10uM” value is listed as 6.54%.
Turning to `Cc1ccc2nc(NCCc3ccc(Cl)cc3)c3nncn3c2c1`, the “hERG current change (%, negative = inhibition) at 10uM” value is reported as 8.75%.
Consider `CCCN(CC(=O)Nc1ccccc1OC)C(=O)c1ccc(S(=O)(=O)Nc2ccccc2)cc1`, for which the “hERG current change (%, negative = inhibition) at 10uM” value is listed as -53.4%.
For the compound `O=C(NCCc1ccccc1)C1CCN(S(=O)(=O)c2cccc3nonc23)CC1`, the “hERG current change (%, negative = inhibition) at 10uM” value amounted to -10.5%.
`O=C(O)[C@@H]1CCCN(S(=O)(=O)c2cccc3cccnc23)C1`: the “hERG current change (%, negative = inhibition) at 10uM” value turned out to be 11.6%.
The value for `Cn1cc(CN2CCC(C(=O)Nc3cccc(-c4cccc(F)c4)c3)CC2)cn1` was -67.4%.
As to `CCOC(=O)C(C(=O)NCC1CCCO1)C1CCCCC1` (stereo not drawn), the “hERG current change (%, negative = inhibition) at 10uM” value was 12%.
The value for `CCC(=O)NC(c1cccs1)c1cc([N+](=O)[O-])c2cccnc2c1O` (stereo not drawn) was 15%; that for `CC(=O)N/C(=C\c1ccc(F)cc1)C(=O)N(C)C` was 14.2%.
